Measurements published in the supplement of paper PMC10849652.
The full data set covers some 7,900 targets. This sample favours those with a hit. About 0.6% of all pairs of compound and target were hits.

What was measured:
Test in all cases: log2 fold change, soluble protein after heating vs DMSO (PISA); higher = thermal stabilisation; K562 cells, 10 uM, 30 min; active = over 0.2 and 3.5 SD of the protein, either way, in both replicates (recomputed)
[1] = compound: Cc1ccc(NC(=O)c2ccc(CN3CC[C@H](N(C)C)C3)c(C(F)(F)F)c2)cc1Nc1nccc(-c2cncnc2)n1 [bafetinib]
Method in brief: (§1)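 K562 cells at 2×10^6 cells/mL were exposed to 10 μM compound for 30 min, then aliquots were heated for 3 min across 48°C-58°C, pooled, and extracted in PBS containing 0.5% NP-40 at 4°C. The supernatant after 21,000xg for 90 min was taken as soluble protein and measured by TMTpro 16plex LC-MS/MS with channel sums equalised. Thermal stability is reported relative to control samples, with values from duplicates. Fold changes are given on a log2 scale.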

[2] = compound: Cc1cccc(CC(=O)N2CCc3c2ccc(-c2cn(C)c4ncnc(N)c24)c3F)n1
Method in brief: as §1

[3] = compound: Cc1cn(-c2cc(NC(=O)c3ccc(C)c(Nc4nccc(-c5cccnc5)n4)c3)cc(C(F)(F)F)c2)cn1 [nilotinib]
Method in brief: as §1

[4] = compound: Cc1nc(Nc2n[nH]c3c2CN(C(=O)N[C@H](CN(C)C)c2ccccc2)C3(C)C)c2sccc2n1
Method in brief: as §1

[5] = compound: Cc1nc(Nc2ncc(C(=O)Nc3c(C)cccc3Cl)s2)cc(N2CCN(CCO)CC2)n1 [dasatinib]
Method in brief: as §1

[6] = compound: Cc1ncc(-c2ccnc(Nc3ccc(S(C)(=O)=O)cc3)n2)n1C(C)C
Method in brief: as §1

[7] = compound: Cn1cc(-c2ccc3c(c2)CCN3C(=O)Cc2cccc(C(F)(F)F)c2)c2c(N)ncnc21
Method in brief: as §1

[8] = compound: Cn1cc(-c2ccc3nnc(C(F)(F)c4ccc5ncccc5c4)n3n2)cn1
Method in brief: as §1

[9] = compound: Cn1cncc1[C@@](N)(c1ccc(Cl)cc1)c1ccc2c(c1)c(-c1cccc(Cl)c1)cc(=O)n2C [tipifarnib]
Method in brief: as §1

[10] = compound: FC(F)(F)c1ccc(/C=C/c2nc(COc3ccc(CCCCn4ccnn4)cc3)co2)cc1 [mubritinib]
Method in brief: as §1

[11] = compound: NC(=O)Nc1cc(-c2cccc(F)c2)sc1C(=O)N[C@H]1CCCNC1
Method in brief: as §1

[12] = compound: NC(=O)c1cnc(N[C@@H]2CCCC[C@@H]2N)nc1Nc1cccc(-n2nccn2)c1
Method in brief: as §1

[13] = compound: NC1(c2ccc(-c3nc4ccn5c(=O)[nH]nc5c4cc3-c3ccccc3)cc2)CCC1
Method in brief: as §1

[14] = compound: NCC(=O)Nc1ccc(-n2nc(C(F)(F)F)cc2-c2ccc3c(ccc4ccccc43)c2)cc1
Method in brief: as §1

[15] = compound: Nc1ccccc1NC(=O)c1ccc(CNC(=O)OCc2cccnc2)cc1 [entinostat]
Method in brief: as §1

[16] = compound: O=C(CCCCCCC(=O)Nc1ccccc1)NO [vorinostat]
Method in brief: as §1

[17] = compound: O=C(CCCCCCNC(=O)c1cnc(N(c2ccccc2)c2ccccc2Cl)nc1)NO [citarinostat]
Method in brief: as §1

[18] = compound: O=C(O)c1ccc2c(c1)nc(Nc1cccc(Cl)c1)c1ccncc12 [silmitasertib]
Method in brief: as §1

[19] = compound: O=C1NC(=O)C(c2cnc3ccccn23)=C1c1cn2c3c(cc(F)cc13)CN(C(=O)N1CCCCC1)CC2
Method in brief: as §1

[20] = compound: c1cc(OCCN2CCCCC2)cc(-c2n[nH]c3ccc(-c4nnc[nH]4)cc23)c1
Method in brief: as §1

Measured: log2 fold change

WDHD1 (UniProt O75717)
inactive: [1] -0.009 | [2] 0.008 | [3] -0.005 | [4] -0.12 | [5] -0.076 | [6] -0.021 | [7] 0.03 | [8] 0.022 | [9] -0.041 | [10] 0.067 | [11] -0.037 | [12] -0.054 | [13] -0.156 | [14] -0.106 | [15] 0.09 | [16] 0.119 | [17] 0.176 | [18] 0.025 | [19] -0.107 | [20] -0.001

TMEM161B (UniProt Q8NDZ6)
inactive: [1] -0.01 | [2] 0.073 | [3] -0.148 | [4] -0.018 | [6] -0.046 | [7] -0.08 | [8] 0.103 | [9] -0.043 | [10] 0.036 | [11] -0.056 | [12] 0.029 | [13] -0.017 | [14] -0.073 | [15] 0.041 | [16] 0.097 | [17] 0.036 | [18] -0.011 | [19] 0.003 | [20] -0.03
active: [5] -0.273

TSG101 (UniProt Q99816)
UniProt Q99816, sequence (Q99816 whole entry, looked up): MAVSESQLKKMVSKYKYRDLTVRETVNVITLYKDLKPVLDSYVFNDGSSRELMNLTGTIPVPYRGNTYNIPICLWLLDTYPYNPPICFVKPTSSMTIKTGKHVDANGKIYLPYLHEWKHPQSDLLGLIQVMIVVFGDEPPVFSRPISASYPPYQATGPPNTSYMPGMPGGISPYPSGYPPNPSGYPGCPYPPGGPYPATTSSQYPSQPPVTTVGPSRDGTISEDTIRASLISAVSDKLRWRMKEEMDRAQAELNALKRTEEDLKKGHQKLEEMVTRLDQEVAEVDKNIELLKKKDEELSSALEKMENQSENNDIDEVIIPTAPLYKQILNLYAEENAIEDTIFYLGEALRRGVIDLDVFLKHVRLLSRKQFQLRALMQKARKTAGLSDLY
inactive: [1] -0.096 | [2] -0.034 | [3] -0.014 | [4] -0.081 | [5] -0.092 | [6] -0.007 | [7] 0.033 | [8] -0.024 | [9] -0.033 | [10] 0.052 | [11] -0.02 | [12] -0.082 | [13] -0.157 | [14] -0.033 | [15] 0.038 | [16] -0.007 | [17] 0.053 | [18] 0.025 | [19] -0.103 | [20] 0.025

VPS52 (UniProt Q8N1B4)
UniProt Q8N1B4, sequence (Q8N1B4 whole entry, looked up): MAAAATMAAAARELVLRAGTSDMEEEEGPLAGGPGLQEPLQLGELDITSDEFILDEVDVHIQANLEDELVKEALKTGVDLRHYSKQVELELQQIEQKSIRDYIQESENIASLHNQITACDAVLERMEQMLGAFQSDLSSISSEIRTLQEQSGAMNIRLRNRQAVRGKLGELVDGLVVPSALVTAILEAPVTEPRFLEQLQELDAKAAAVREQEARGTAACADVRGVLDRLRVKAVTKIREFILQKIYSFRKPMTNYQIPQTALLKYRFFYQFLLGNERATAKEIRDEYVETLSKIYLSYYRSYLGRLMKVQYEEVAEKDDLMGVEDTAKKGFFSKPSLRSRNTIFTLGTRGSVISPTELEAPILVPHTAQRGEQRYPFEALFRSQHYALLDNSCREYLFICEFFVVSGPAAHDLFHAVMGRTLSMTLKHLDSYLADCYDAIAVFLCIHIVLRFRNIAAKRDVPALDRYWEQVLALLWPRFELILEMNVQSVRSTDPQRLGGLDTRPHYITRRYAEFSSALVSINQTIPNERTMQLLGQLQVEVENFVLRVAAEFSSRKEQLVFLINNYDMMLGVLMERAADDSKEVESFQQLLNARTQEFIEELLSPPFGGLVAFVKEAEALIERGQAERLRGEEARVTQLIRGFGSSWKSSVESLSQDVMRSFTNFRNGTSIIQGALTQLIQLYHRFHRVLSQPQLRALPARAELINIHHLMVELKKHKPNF
inactive: [1] -0.005 | [2] -0.031 | [3] -0.085 | [4] -0.086 | [5] -0.071 | [6] 0.091 | [7] 0.001 | [8] -0.016 | [9] -0.089 | [10] 0 | [11] 0.065 | [12] -0.005 | [13] -0.132 | [14] -0.039 | [15] 0.037 | [16] 0.086 | [17] 0.015 | [18] 0.08 | [19] 0.02 | [20] 0.016

USP7 (UniProt Q93009)
UniProt Q93009, sequence (Q93009 whole entry, looked up): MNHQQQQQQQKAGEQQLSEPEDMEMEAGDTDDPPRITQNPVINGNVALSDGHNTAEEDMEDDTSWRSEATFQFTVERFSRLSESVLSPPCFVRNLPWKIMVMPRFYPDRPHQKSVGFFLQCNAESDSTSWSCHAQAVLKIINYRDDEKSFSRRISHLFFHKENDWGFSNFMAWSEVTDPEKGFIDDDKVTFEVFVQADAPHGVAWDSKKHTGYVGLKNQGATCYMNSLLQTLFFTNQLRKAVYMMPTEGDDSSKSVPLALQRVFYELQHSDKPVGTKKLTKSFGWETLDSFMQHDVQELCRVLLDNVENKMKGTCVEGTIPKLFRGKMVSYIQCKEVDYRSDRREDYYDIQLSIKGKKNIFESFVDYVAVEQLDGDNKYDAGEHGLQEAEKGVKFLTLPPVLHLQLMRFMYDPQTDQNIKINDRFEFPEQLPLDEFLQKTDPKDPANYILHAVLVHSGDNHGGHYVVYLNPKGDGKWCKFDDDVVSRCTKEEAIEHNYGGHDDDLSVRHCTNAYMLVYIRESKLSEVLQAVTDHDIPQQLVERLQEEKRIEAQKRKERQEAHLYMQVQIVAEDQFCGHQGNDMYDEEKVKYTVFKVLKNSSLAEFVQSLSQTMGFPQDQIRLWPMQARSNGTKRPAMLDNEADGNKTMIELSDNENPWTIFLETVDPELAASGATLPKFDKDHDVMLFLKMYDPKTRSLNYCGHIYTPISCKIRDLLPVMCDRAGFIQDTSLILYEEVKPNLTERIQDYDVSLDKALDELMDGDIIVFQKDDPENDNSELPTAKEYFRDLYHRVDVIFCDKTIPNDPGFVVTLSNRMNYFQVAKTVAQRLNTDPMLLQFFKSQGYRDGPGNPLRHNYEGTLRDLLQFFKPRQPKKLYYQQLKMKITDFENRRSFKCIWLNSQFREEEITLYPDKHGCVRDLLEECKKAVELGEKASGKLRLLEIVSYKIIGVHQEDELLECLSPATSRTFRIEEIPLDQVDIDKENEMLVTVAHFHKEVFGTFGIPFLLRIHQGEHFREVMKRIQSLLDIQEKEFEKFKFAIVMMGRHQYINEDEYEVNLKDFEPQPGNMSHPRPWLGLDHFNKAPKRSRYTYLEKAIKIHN
inactive: [1] -0.018 | [2] 0.097 | [3] -0.076 | [4] -0.113 | [5] -0.272 | [6] -0.011 | [7] 0.101 | [8] 0.153 | [9] -0.139 | [10] 0.068 | [11] -0.039 | [12] -0.062 | [13] -0.263 | [14] -0.07 | [15] 0.097 | [16] 0.182 | [17] 0.096 | [18] -0.028 | [19] -0.037 | [20] 0.046

TMEM208 (UniProt Q9BTX3)
UniProt Q9BTX3, sequence (Q9BTX3 whole entry, looked up): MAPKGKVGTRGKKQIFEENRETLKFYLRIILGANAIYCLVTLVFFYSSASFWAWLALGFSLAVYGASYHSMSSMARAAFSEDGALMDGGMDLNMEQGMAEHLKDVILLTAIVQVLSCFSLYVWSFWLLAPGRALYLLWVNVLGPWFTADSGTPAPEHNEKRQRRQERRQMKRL
inactive: [1] -0.131 | [2] 0.097 | [3] -0.101 | [4] 0.092 | [5] -0.19 | [6] 0.185 | [7] -0.024 | [8] 0.01 | [9] -0.223 | [10] 0.062 | [11] 0.038 | [12] -0.133 | [13] -0.28 | [14] -0.181 | [15] -0.01 | [16] 0.187 | [17] 0.036 | [18] 0.048 | [19] 0.02 | [20] -0.09

UQCR10 (UniProt Q9UDW1)
UniProt Q9UDW1, sequence (Q9UDW1 whole entry, looked up): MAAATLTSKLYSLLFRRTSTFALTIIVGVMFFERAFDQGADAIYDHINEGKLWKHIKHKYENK
inactive: [1] -0.047 | [2] -0.011 | [3] -0.003 | [4] 0.02 | [5] -0.009 | [6] -0.059 | [7] 0.072 | [8] 0.084 | [9] 0.007 | [10] -0.024 | [11] -0.053 | [12] -0.043 | [13] 0.076 | [14] 0.02 | [15] -0.003 | [16] 0.187 | [17] 0.045 | [18] -0.003 | [19] -0.067 | [20] -0.026

TTC4 (UniProt O95801)
inactive: [1] 0.036 | [2] 0.116 | [3] -0.034 | [4] -0.094 | [5] -0.137 | [6] 0.003 | [7] 0.019 | [8] 0 | [9] -0.077 | [10] 0.061 | [11] -0.071 | [12] -0.047 | [13] -0.064 | [14] -0.073 | [15] 0.069 | [16] 0.077 | [17] 0.064 | [18] 0.074 | [19] -0.051 | [20] -0.014

U2AF1 isoform 2 (UniProt Q01081)
UniProt Q01081, sequence (Q01081 whole entry, looked up): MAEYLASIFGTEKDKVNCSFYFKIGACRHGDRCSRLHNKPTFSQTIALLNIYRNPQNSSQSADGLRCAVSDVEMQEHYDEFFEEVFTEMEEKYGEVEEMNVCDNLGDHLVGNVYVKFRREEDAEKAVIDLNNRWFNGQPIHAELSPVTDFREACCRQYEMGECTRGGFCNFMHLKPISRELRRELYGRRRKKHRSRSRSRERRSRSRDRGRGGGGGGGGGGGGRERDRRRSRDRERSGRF
active: [4] -1.31
inactive: [1] 0.037 | [2] -0.06 | [3] -0.017 | [5] -0.056 | [6] 0.058 | [7] 0.01 | [8] -0.06 | [9] 0.034 | [10] -0.099 | [11] -0.174 | [12] -0.017 | [13] 0.058 | [14] -0.096 | [15] -0.013 | [16] -0.021 | [17] 0.039 | [18] -0.034 | [19] -0.039 | [20] -0.093

WDR7 (UniProt Q9Y4E6)
UniProt Q9Y4E6, sequence (Q9Y4E6 whole entry, looked up): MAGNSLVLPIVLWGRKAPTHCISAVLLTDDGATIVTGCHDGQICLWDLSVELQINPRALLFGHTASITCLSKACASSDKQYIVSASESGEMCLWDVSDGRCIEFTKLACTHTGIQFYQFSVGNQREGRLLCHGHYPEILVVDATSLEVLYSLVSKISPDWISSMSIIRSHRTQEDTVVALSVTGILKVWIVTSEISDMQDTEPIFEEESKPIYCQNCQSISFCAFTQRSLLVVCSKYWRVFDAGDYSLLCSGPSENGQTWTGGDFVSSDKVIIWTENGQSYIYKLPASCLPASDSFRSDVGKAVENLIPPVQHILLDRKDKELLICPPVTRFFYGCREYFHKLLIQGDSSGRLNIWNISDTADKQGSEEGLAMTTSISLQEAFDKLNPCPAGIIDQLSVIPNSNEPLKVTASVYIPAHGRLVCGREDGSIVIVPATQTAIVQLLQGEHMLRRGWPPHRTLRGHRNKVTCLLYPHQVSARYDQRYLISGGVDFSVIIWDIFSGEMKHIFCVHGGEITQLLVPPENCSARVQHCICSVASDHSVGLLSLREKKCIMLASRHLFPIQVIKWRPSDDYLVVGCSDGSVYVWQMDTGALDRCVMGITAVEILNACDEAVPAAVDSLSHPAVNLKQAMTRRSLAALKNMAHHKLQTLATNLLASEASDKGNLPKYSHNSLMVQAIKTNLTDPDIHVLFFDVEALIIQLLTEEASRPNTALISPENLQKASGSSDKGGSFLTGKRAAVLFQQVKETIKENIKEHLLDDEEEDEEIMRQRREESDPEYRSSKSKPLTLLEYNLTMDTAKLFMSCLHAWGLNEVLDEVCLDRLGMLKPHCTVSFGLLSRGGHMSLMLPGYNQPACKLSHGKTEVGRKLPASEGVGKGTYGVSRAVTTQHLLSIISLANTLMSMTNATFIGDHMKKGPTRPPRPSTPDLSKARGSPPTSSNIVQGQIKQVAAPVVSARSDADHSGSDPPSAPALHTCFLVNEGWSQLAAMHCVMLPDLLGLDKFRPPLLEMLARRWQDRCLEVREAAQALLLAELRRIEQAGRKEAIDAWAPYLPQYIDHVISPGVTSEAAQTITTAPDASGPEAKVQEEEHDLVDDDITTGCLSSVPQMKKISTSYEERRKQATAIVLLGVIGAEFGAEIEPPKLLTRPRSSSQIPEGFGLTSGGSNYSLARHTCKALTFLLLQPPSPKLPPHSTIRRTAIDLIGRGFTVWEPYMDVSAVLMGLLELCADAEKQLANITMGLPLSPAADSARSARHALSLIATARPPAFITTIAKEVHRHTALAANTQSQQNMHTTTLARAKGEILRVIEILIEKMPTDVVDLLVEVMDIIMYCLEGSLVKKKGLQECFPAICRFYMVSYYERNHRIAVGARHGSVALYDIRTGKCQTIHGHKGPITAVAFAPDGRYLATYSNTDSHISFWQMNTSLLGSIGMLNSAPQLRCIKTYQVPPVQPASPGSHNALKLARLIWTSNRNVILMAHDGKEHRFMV
inactive: [1] -0.034 | [2] 0.082 | [3] -0.089 | [4] -0.01 | [5] -0.058 | [6] -0.034 | [7] 0.085 | [8] -0.084 | [9] 0.058 | [10] -0.118 | [11] -0.227 | [12] -0.017 | [13] 0.104 | [14] -0.019 | [15] 0.008 | [16] 0.036 | [17] -0.125 | [18] 0.032 | [19] 0.119 | [20] -0.088

XRCC5 (UniProt P13010)
inactive: [1] 0.083 | [2] 0.07 | [3] -0.12 | [4] -0.405 | [5] -0.118 | [6] -0.243 | [7] 0.105 | [8] 0.123 | [9] -0.082 | [10] -0.014 | [11] -0.024 | [12] -0.172 | [13] -0.122 | [14] -0.058 | [15] 0.155 | [16] 0.151 | [17] 0.163 | [18] 0.019 | [19] -0.096 | [20] -0.041

VARS2, A0A0G2JL52
inactive: [1] -0.051 | [2] 0 | [3] -0.043 | [4] 0.012 | [5] 0.009 | [6] 0.003 | [7] 0.037 | [8] -0.021 | [9] -0.01 | [10] -0.049 | [11] 0.013 | [12] -0.01 | [13] -0.087 | [14] -0.062 | [15] 0.028 | [16] 0.106 | [17] 0.006 | [18] -0.005 | [19] -0.048 | [20] -0.017

VRK1 (UniProt Q99986)
UniProt Q99986, sequence (Q99986 whole entry, looked up): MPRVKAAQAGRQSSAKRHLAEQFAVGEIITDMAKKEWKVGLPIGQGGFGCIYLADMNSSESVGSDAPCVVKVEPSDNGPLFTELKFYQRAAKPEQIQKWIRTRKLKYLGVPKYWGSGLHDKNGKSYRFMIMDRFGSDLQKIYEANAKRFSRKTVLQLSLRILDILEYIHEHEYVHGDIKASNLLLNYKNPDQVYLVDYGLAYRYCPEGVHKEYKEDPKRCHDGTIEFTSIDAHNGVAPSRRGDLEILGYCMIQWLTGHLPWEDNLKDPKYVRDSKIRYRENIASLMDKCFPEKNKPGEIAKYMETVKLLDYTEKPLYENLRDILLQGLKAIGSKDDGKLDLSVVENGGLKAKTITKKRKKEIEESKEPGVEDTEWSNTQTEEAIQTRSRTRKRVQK
active: [4] 0.542
inactive: [1] 0.035 | [2] 0.078 | [3] -0.074 | [5] -0.224 | [6] 0.164 | [7] 0.057 | [8] 0.028 | [9] -0.041 | [10] 0.008 | [11] -0.056 | [12] 0.025 | [13] -0.11 | [14] -0.144 | [15] 0.059 | [16] 0.046 | [17] 0.023 | [18] -0.028 | [19] -0.138 | [20] 0.063

WARS2 (UniProt Q9UGM6)
UniProt Q9UGM6, sequence (Q9UGM6 whole entry, looked up): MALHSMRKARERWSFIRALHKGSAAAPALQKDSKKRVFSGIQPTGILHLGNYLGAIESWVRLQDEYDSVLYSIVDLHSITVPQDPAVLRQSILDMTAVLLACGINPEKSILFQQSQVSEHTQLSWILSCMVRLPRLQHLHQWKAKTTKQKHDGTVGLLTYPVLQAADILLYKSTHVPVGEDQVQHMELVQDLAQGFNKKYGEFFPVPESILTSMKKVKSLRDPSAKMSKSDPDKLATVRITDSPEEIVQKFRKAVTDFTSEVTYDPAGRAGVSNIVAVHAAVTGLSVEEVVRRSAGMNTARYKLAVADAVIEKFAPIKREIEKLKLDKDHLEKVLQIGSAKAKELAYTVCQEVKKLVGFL
active: [10] -0.569
inactive: [1] -0.183 | [2] 0.016 | [3] -0.086 | [4] -0.008 | [5] -0.147 | [6] 0.047 | [7] 0.022 | [8] -0.056 | [9] -0.046 | [11] -0.082 | [12] -0.019 | [13] -0.101 | [14] -0.08 | [15] 0.076 | [16] 0.037 | [17] 0.095 | [18] 0.07 | [19] 0.01 | [20] -0.023

USP9X (UniProt Q93008)
inactive: [1] -0.016 | [2] 0.071 | [3] -0.099 | [4] -0.056 | [5] -0.122 | [6] -0.004 | [7] -0.052 | [8] -0.021 | [9] -0.126 | [10] 0.052 | [11] 0 | [12] -0.062 | [13] -0.174 | [14] -0.041 | [15] 0.037 | [16] 0.06 | [17] 0.032 | [18] 0.017 | [19] -0.015 | [20] -0.056
